For 13 compounds, growth results are on record in PubChem BioAssay (NCI).

The panel holds about 83,000 compounds, 20% with a hit somewhere; the sample as a whole holds those more often.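 Results are percent growth after 48 hours of single-concentration exposure. 100 means growth as in untreated cells, lower positive values show inhibition; negative values down to -100 show cell death.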 A number with no mark means an inactive call. Activity calls are given as the source filed them. How the source made its calls: active means growth percent below 10; inactive means the rest.

Among the test systems are SK-MEL-2 melanoma; EKVX NSCLC; SN12C renal; UO-31 renal; TK-10 renal; ACHN renal; CAKI-1 renal; CCRF-CEM leukemia; MOLT-4 leukemia.
What all share (test): NCI-60 one-dose screen, 48 h (100 = growth as untreated, 0 = no growth, -100 = all killed)
Common to all, as to details: 10 µM unless noted

With `CN1CCN(Cc2ccc(NC(=O)c3cncc(C#Cc4cnc5ccc(OC6CCOCC6)nn45)c3)cc2C(F)(F)F)CC1`, the growth was -90.8% (active) with SK-MEL-2 melanoma; -73.8% (active) with EKVX NSCLC; -78.8% (active) in the experiment with SN12C renal; -92.3% (active) in the experiment on UO-31 renal; -89.6% (active) in the experiment on TK-10 renal; -100% (active) in the experiment on ACHN renal. Moreover, the values for the growth with CAKI-1 renal, in the experiment on CCRF-CEM leukemia and in the experiment on MOLT-4 leukemia were -97% (active), 0.551% (active) and 3.74% (active), respectively.

On to `CN1CCN(c2ccc(Nc3nc(NCCNC(=O)c4ccc(F)cc4)c4sccc4n3)cc2)CC1`, for which the growth in the experiment on SK-MEL-2 melanoma was 104%; with EKVX NSCLC, 92.7%; in the experiment on SN12C renal it was 84.2%; in the experiment with UO-31 renal, 65.5%; in the experiment on TK-10 renal, 128%; with ACHN renal, 67.8%. The growth in the experiment on CAKI-1 renal was 57.9%; in the experiment on CCRF-CEM leukemia it was 38.2%; with MOLT-4 leukemia, 23.4%.

Take `CC(C)[C@H]1c2[nH]c3ccccc3c2C[C@H]2C(=O)N(CCCCCCC(=O)NO)CC(=O)N12`: the growth in the experiment on SK-MEL-2 melanoma was 86.8%; in the experiment on EKVX NSCLC, 93%; with SN12C renal, 90.2%; in the experiment on UO-31 renal it was 83.2%; in the experiment with TK-10 renal, 72%; with ACHN renal, 98.2%. Moreover, the values for the growth with CAKI-1 renal, with CCRF-CEM leukemia and in the experiment on MOLT-4 leukemia were 86.2%, 27.8% and 34.6%, respectively.

Regarding `COc1ccc(C(=NNS(=O)(=O)c2ccc(C)cc2)c2ccccc2)cc1OC`, the growth is 101% with SK-MEL-2 melanoma; 95.4% in the experiment on EKVX NSCLC; 98.9% in the experiment on SN12C renal; 77.4% with UO-31 renal; 96.6% with TK-10 renal; 98% with ACHN renal. The growth in the experiment with CAKI-1 renal was 80.7%; with CCRF-CEM leukemia, 102%; with MOLT-4 leukemia, 98.3%.

Regarding `CC1=C(SCC(=O)OCCCCCC(C)C)C(=O)c2ccccc2C1=O`, the growth in the experiment with SK-MEL-2 melanoma is 99.1%; in the experiment on EKVX NSCLC it was 82.5%; in the experiment on SN12C renal it was 83%; with UO-31 renal it was 62.9%; in the experiment on TK-10 renal, 133%; in the experiment with ACHN renal it was 85.7%. In addition, the results for the growth with CAKI-1 renal, in the experiment on CCRF-CEM leukemia and in the experiment on MOLT-4 leukemia were 80.3%, 91.3% and 79.4%, respectively.

For the compound `COc1ccc(/C(=N\N=C(N)N)c2ccc(Cl)cc2)cc1OC`, the growth was 99.9% with SK-MEL-2 melanoma; 72.6% in the experiment on EKVX NSCLC; 70.8% in the experiment with SN12C renal; 83.7% in the experiment with UO-31 renal; 77% in the experiment on TK-10 renal; 94.8% with ACHN renal. Besides, the growth was 50.1% with CAKI-1 renal, 67.3% in the experiment on CCRF-CEM leukemia and 52.5% in the experiment with MOLT-4 leukemia.

Regarding `C#Cc1cc(C(=O)Nc2ccc(CNCCN3CCOCC3)c(C(F)(F)F)c2)ccc1C`, the growth with SK-MEL-2 melanoma was 104%; in the experiment on EKVX NSCLC it was 84.7%; in the experiment with SN12C renal it was 93.5%; in the experiment on UO-31 renal it was 72.7%; in the experiment on TK-10 renal it was 108%; in the experiment with ACHN renal, 98.4%. The growth in the experiment on CAKI-1 renal was 82.7%; in the experiment with CCRF-CEM leukemia, 98.7%; in the experiment on MOLT-4 leukemia, 81.6%.

Turning to `COC(=O)c1ccc(NC2=C(Cl)C(=O)C(C)=C(C)C2=O)cc1`, the growth with SK-MEL-2 melanoma was 69.1%; in the experiment with EKVX NSCLC, 53.2%; in the experiment with SN12C renal, 80.2%; in the experiment with UO-31 renal it was 65.1%; with TK-10 renal, 112%; with ACHN renal it was 63.2%. Also, the growth in the experiment on CAKI-1 renal was 43.3%; in the experiment with CCRF-CEM leukemia, 9.06% (active); with MOLT-4 leukemia, 9.07% (active).

For the compound `N/C(=N\C(N)=N\c1nc2ccccc2s1)c1ccc(Cl)cc1`, the growth in the experiment with SK-MEL-2 melanoma is 96.8%; in the experiment with EKVX NSCLC, 59.8%; in the experiment with SN12C renal, 61.1%; with UO-31 renal it was 73.1%; with TK-10 renal, 132%; with ACHN renal it was 62.1%. For the same compound, the growth with CAKI-1 renal was 65.1%; with CCRF-CEM leukemia it was 57.9%; in the experiment with MOLT-4 leukemia, 74%.

With `COc1ccc2sc(NC(=O)CCCCCCNC(=O)C(O)(O)C(F)(F)F)nc2c1`, the growth in the experiment on SK-MEL-2 melanoma was -17.5% (active); with EKVX NSCLC it was 23.3%; with SN12C renal, 10.5%; in the experiment with UO-31 renal it was -13.7% (active); with TK-10 renal it was -12.4% (active); with ACHN renal, -26.8% (active). For the same compound, the growth was -16.3% (active) in the experiment with CAKI-1 renal, 24.6% with CCRF-CEM leukemia and 13% with MOLT-4 leukemia.

Take `CN1CCN(Cc2ccc(NC(=O)c3cncc(C#Cc4cnc5ccc(OCC6COC6)nn45)c3)cc2C(F)(F)F)CC1`: the growth is -78.4% (active) with SK-MEL-2 melanoma; -71.6% (active) in the experiment with EKVX NSCLC; -30.6% (active) in the experiment with SN12C renal; -92.3% (active) with UO-31 renal; -82.2% (active) in the experiment with TK-10 renal; -96.5% (active) with ACHN renal. Moreover, the growth is -92.8% (active) in the experiment on CAKI-1 renal, -8.07% (active) in the experiment with CCRF-CEM leukemia and 1.49% (active) in the experiment with MOLT-4 leukemia.

Turning to `O=C(/C=C/c1cccc(C(F)(F)F)c1)Nc1cccc(C(F)(F)F)c1`, the growth is 76.8% with SK-MEL-2 melanoma; 50.1% with EKVX NSCLC; 83.1% in the experiment with SN12C renal; 47.7% with UO-31 renal; 53.5% in the experiment with TK-10 renal; 70.1% in the experiment on ACHN renal. For the same compound, the values for the growth in the experiment on CAKI-1 renal, in the experiment with CCRF-CEM leukemia and in the experiment with MOLT-4 leukemia were 34.1%, 31.7% and 35.8%, respectively.

With `CCN1CCN(c2ccc(NC(=O)Nc3ccc4c(ccn4-c4ccnc(C(=O)NC)c4)c3)cc2C(F)(F)F)CC1`, the growth in the experiment on SK-MEL-2 melanoma was 94.8%; with EKVX NSCLC, 86.3%; in the experiment on SN12C renal it was 90.8%; with UO-31 renal, 71%; with TK-10 renal it was 113%; in the experiment on ACHN renal, 74.7%. In addition, the figures for the growth in the experiment with CAKI-1 renal, in the experiment on CCRF-CEM leukemia and in the experiment on MOLT-4 leukemia were 79.3%, 7.75% (active) and 10.9%, respectively.
